Screening results as filed in PubChem BioAssay.
Only a selection was taken, and hits are over-represented in it overall.
KDM5B inhibitor – blocks human KDM5B histone demethylase activity | KDM5B demethylase, FDH-coupled NADH fluorescence (FDH is formaldehyde dehydrogenase) | Potency, µM (doses to about 57.7 µM), most hits filed as inhibitors | 220,000 compounds, 2.6% hits | Q9UGL1; active means well fitted inhibition curve with a large enough effect; further: nearly all actives have a fitted effect of over 70% in size
Target sequence (Q9UGL1 whole entry, looked up): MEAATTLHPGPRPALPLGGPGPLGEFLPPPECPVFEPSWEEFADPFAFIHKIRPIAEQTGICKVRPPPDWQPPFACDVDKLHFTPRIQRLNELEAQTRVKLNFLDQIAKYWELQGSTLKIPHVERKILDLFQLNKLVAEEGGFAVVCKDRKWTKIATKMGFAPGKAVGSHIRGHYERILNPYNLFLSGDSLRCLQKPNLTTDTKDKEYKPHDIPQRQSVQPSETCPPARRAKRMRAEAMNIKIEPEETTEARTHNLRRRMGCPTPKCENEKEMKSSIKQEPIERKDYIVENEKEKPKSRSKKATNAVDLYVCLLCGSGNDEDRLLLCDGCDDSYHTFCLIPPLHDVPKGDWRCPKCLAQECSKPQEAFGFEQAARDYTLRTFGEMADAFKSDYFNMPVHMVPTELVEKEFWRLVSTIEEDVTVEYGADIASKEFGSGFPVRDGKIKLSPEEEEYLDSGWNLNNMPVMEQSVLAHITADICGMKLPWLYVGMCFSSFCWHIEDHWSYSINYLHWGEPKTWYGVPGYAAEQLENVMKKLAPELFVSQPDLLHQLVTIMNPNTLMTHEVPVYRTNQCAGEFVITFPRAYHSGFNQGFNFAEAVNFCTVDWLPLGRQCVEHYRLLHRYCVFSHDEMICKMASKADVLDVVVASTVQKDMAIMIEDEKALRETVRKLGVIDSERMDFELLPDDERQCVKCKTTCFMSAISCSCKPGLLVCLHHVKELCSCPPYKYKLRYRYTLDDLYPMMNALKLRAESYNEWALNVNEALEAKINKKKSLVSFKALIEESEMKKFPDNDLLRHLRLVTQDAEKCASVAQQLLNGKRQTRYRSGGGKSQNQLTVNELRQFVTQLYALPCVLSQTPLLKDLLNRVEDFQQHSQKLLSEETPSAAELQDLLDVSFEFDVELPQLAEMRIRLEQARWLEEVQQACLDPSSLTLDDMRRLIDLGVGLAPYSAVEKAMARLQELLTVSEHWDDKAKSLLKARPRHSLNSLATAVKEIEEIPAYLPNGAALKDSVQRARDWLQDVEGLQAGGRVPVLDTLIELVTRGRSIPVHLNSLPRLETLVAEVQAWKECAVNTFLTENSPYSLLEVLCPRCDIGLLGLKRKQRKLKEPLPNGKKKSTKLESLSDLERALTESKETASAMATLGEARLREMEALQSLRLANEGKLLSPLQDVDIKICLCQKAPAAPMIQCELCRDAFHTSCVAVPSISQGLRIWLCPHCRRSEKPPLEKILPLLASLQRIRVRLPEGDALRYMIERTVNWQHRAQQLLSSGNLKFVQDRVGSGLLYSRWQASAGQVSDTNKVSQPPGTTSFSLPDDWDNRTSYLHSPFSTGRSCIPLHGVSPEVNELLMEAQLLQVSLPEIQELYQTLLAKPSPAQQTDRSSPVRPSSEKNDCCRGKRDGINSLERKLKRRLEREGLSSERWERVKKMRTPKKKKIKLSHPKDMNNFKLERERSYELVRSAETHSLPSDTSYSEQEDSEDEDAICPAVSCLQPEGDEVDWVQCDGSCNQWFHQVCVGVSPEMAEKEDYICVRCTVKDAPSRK
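Inhibition is measured as reduced NADH fluorescence generation from FDH coupling to formaldehyde release. Truncated KDM5BΔAP at 200 nM final acts on H3K4me3 peptide (12.5 µM in substrate mix) in pH 7.5 HEPES buffer with Tween-20, 30 min, room temperature.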
Hits are given with their value; – = inactive.

SMILES	KDM5B inhibitor
c1cnnc(-c2noc(C3(Cn4cccn4)CC3)n2)c1	–
Cc1ccccc1S(=O)(=O)N1CCCC(CCC(=O)NC2CC2)C1 (configuration not stated)	14.1µM
O=C(NC(C1CC1)C1CC1)c1ccncc1	–
O=C(CN1CCN(C(=O)c2cc(-c3ccncc3)nc3ccccc23)CC1)N1CCOCC1	–
Cc1ccc(N=c2scc(-c3ccccc3)n2-c2cccc(C)c2)cc1	–
CC(=O)N1CCc2c(n(Cc3cccnc3)n(CCc3ccccc3)c2=O)C1	–
Cc1ccc(C(=O)N2CCN(c3nnc4c(Cl)cccn34)CC2)cc1	–
O=C(CC(F)(F)F)N(Cc1ccncc1)C1CC1	–
CNC(=O)CCn1ncc2cc(OCc3ccccc3-c3cccc(C)c3)ccc21	35.5µM
c1cc(CN2CCNc3cc(-c4ccsc4)ncc3C2)ccn1	35µM
CCN(Cc1ccc(Br)s1)C(=O)CCl	–
COC(=O)N(C)CC(=O)NC1CCC(C)CC1 (configuration not stated)	–
C=C(C)COc1ccc2c(=O)c(Oc3ccc(C(=O)OCCC)cc3)coc2c1	–
Cc1cc(C)n(C)c(=O)c1C(=O)N[C@@H]1COCC[C@@H]1OCc1ccccc1	–
O=C1Nc2ccc(Br)cc2C(=O)N2CCN(C(=O)c3cccnc3)C[C@H]12	–
Cc1ccsc1C(=O)N1CCCC(c2noc(COc3ccccc3F)n2)C1 (configuration not stated)	–
CC(C)(C)CN[C@@H]1CO[C@H](CNS(=O)(=O)c2ccccc2)[C@H]1O	–
CN1CCC(NC(=O)CCc2ncc(-c3ccccc3)o2)CC1	–
C=CCNC(=O)c1ccc(C(=O)OC)cc1	–
COc1ccc2c(c1)cc(C(=O)NCCC(=O)Nc1ccc3c(c1)OCCO3)n2C	–
Cc1sc(-c2nc(-c3ccc(F)cc3)no2)cc1S(=O)(=O)Nc1ccc(F)cc1	–
O=C(NC(c1ccccc1)c1ccccc1Br)C(c1ccccc1)C1CCCC1 (configuration not stated)	–
CC(=O)N1CCN(C(=O)c2sc(-c3ccc(OC(F)(F)F)cc3)nc2C)CC1	–
CCc1ccc(N2CC(c3noc(-c4ccc(N(C)C)cc4)n3)CC2=O)cc1 (configuration not stated)	31.6µM
COc1ccc(-c2cc(-c3cccc(NC(C)=O)c3)cn3cncc23)cc1	8.9µM
SMILES	KDM5B inhibitor
O=C(CN1CC2CC(C1)[C@H]1CCCC(=O)N1C2)NCCCN1CCCC1=O (some centres not stated)	–
COc1cccc(C(=O)NCc2nnc3cc(-c4nc(C)no4)ccn23)c1	28µM
COCCCNCc1cccc2ccccc12	–
Cc1cc(C)c([S+](=O)([O-])c2nnn3c2nc(N2CCC(F)CC2)c2ccccc23)c(C)c1	79.4µM
CCOc1ccc2c(=O)c(-c3ccc(OC)c(OC)c3)coc2c1	–
CCN(CC)c1ccc(Nc2nc(-c3sc(NC(=O)c4ccccc4)nc3C)cs2)cc1	–
O=C1CSc2ccc(C(=O)OCC(=O)c3c[nH]c4ccccc34)cc2N1	–
O=C(c1ccncc1)N1CCC2(CC1)N=C(c1ccc(Cl)cc1)NO2	–
CCC[C@@H]1CN(Cc2cc(OC)c(SC)cc2OC)C[C@H]1NC(C)=O	–
CN(C)CCCNC(=O)C(=O)Nc1ccc2cc[nH]c2c1	–
COCCNC(=O)c1cc(-c2cc(OC)c(OC)c(OC)c2)nc2ccccc12	–
O=C(O)c1cc(-c2ccco2)nc2cc(Br)ccc12	–
COC(=O)CNC(=O)c1nc(-c2ccsc2)c2cnccn12	40µM
COc1ccc(C(=O)N2CCC(N3C[C@H](O)C[C@H]3C(=O)NC3CCCCC3)CC2)cc1OC	–
N#Cc1cc2c(nc1SCc1ccccc1Cl)CCCC2=O	–
Cc1cccc(-c2noc([C@@H]3Cc4nc[nH]c4CN3Cc3ccc(C(=O)O)cc3)n2)c1	31.6µM
CNC(=O)c1cc(-c2ccc(OC)nc2)cc2c1OCCN2Cc1cccnc1	28.2µM
Cc1c(Cl)cccc1NC(=O)CCNC(=O)CCC(=O)c1cccs1	–
COCCNc1ncc(-c2ccc(O)c(OC)c2)c2c1OCC2	35µM
O=C(NCc1ccc2c(c1)OCO2)C1CCCN1c1nc2ncccc2o1 (configuration not stated)	–
Cc1cc(C[C@@H]2COC[C@@H]2NC(=O)COc2cccc(C)c2C)on1	20µM
O=C(Nc1ccccc1)C1(CCO)CCN(Cc2ccccc2)C1 (configuration not stated)	–
CC(C)NC(=O)C(C)ONC(=O)c1cccc(C(F)(F)F)c1 (configuration not stated)	–
Cc1cn2nc(C(=O)NC3CCCCCC3)cc2c(N2CCCC2)n1	6.31µM
Nc1cc(C(=O)N2CCc3onc(-c4ccc(-c5ccccc5)cc4)c3C2)[nH]n1	–
SMILES	KDM5B inhibitor
Cc1nc(C)c(-c2csc(Nc3ccc(N(C)C)cc3)n2)s1	–
CCCNc1nc2ccccc2nc1C(=O)Nc1cccc(OC)c1	–
O=C(CSc1nc(=O)n(Cc2ccco2)c2c1CCC2)NCc1ccco1	–
Cc1ccc(C)c(-c2cc(C(=O)O)c3ccccc3n2)c1	–
O=C(NCc1cccc(F)c1)C1=Cc2cc(Br)ccc2OC1	–
COc1ccc(-c2cc(N3CCC(NC(=O)c4ccccc4F)CC3)n[nH]2)cc1	–
COCCN1C(=O)CO[C@H]2CN(CCCc3ccccc3)C[C@H]21	–
CC(C)Cc1nc2cccnc2n1C1CCN(S(=O)(=O)c2ccc(Br)s2)CC1	–
COc1ccc(C2Cn3nnc(-c4nc(-c5ccccc5C)no4)c3CO2)cc1 (configuration not stated)	–
OC1CCN(c2cc(C(F)(F)F)nc3ccccc23)CC1	–
O=C(c1ccoc1)N1CCC(Nc2cccnc2)C1 (configuration not stated)	13µM
C/C(=N/NC(=S)NC(C)C)c1ccc(Cl)cc1	–
CC(C)=CCC/C(C)=N/n1cnnc1	–
CCc1ccc(C(=O)NCCn2ccn3nc(-c4ccc(F)cc4)cc3c2=O)cc1	–
CCC(=O)N1CCc2c(sc3ncnc(N)c23)C1	28.2µM
CN1C(=O)C(CC(=O)NCC2CCN(Cc3cccc(F)c3)CC2)=C2CCCCC21 (configuration not stated)	–
CN(CCNC(=O)NC1CCC(C(F)(F)F)CC1)Cc1ccccc1 (configuration not stated)	–
CC(C)CN[C@@H]1C[C@H](COc2ccc(S(C)(=O)=O)cc2)[C@@H](O)[C@H]1O	–
Cc1ccccc1NC(=O)CCC1CCCC1	–
Cc1cc(C[C@@H]2COC[C@@H]2NC(=O)c2ccc(-c3noc(C4CC4)n3)cc2)on1	–
CN(C)S(=O)(=O)N1CCC(Nc2cccnc2)C1 (configuration not stated)	8.9µM
